# Results taken from PubChem BioAssay AID1345085 (National Center for Advancing Translational Sciences (NCATS), 2018).
# Inconclusive results are not listed. Activity calls are given as the source filed them. The call rests on the fitted dose curve; in most records, active means well fitted cell-killing curve with a large enough effect; inconclusive means small, poorly fitted or top-dose-only effect, or effect the other way; inactive means no such curve, though single readings can be large or run the other way.
# System: PA-1
# Assay: Confirmatory qHTS for gynecologic anti-cancer compounds from libraries of approved drugs and bioactive compounds; further: nearly all actives have a fitted effect of over 55% in size
# Conditions: gynecologic cancer cell panel viability, ATPlite luminescence, 48 h; series mostly up to 57.6 µM
# In short: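 ATP-based luminescent viability (ATPlite) after 48 h drug treatment at 37 °C, 5% CO2, across 57.5 uM–0.977 nM in 1:3 steps. Cells seeded at 1,000 per well 16 h beforehand; IC50 values computed, HEK 293T as selectivity control.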
# Potency means the concentration at half of the fitted maximal effect.
row,Structure (SMILES),Potency
1,N=C(N)c1ccc(OCCCCCOc2ccc(C(=N)N)cc2)cc1,4.32 µM (active)
2,CN(C[C@@H]1COCCO1)S(=O)(=O)Nc1ccc2ccc3ncc(-c4cnn(C)c4)cc3c(=O)c2c1,17.2 µM (active)
3,S=c1nc[nH]c2nc[nH]c12,3.85 µM (active)
4,CC[C@]1(O)C[C@H]2CN(CCc3c([nH]c4ccccc34)[C@@](C(=O)OC)(c3cc4c(cc3OC)N(C=O)[C@H]3[C@@](O)(C(=O)OC)[C@H](OC(C)=O)[C@]5(CC)C=CCN6CC[C@]43[C@@H]65)C2)C1,0.172 µM (active)
5,Cc1cc(Nc2nc(N[C@@H](C)c3ncc(F)cn3)ncc2Cl)n[nH]1,3.85 µM (active)
6,CN(NC(=O)CC(=O)NN(C)C(=S)c1ccccc1)C(=S)c1ccccc1,0.0544 µM (active)
7,CC(=O)NCC(=O)N1C2CCC1c1cc(Nc3ncc(C(F)(F)F)c(NC4CCC4)n3)ccc12 (stereo unspecified),0.685 µM (active)
8,COc1cc(Nc2ncc(F)c(Nc3ccc4c(n3)N(COP(=O)(O)O)C(=O)C(C)(C)O4)n2)cc(OC)c1OC,9.68 µM (active)
9,COc1cc2nccc(Oc3ccc(NC(=O)Nc4cc(C)on4)c(Cl)c3)c2cc1OC,5.44 µM (active)
10,COc1cc2nccc(Oc3ccc(NC(=O)C4(C(=O)Nc5ccc(F)cc5)CC4)cc3)c2cc1OC,10.9 µM (active)
11,Nc1ccc(-c2ccc3ncc4ccc(=O)n(-c5cccc(C(F)(F)F)c5)c4c3c2)cn1,0.863 µM (active)
12,N#CC1(c2cccc(C(=O)Nc3cc(Oc4ccc5nc(NC(=O)C6CC6)sc5n4)ccc3F)c2Cl)CC1,8.63 µM (active)
13,Nc1ccc(C(=O)Nc2cccc(-c3nc(N4CCOCC4)c4oc5ncccc5c4n3)c2)cn1,12.2 µM (active)
14,O=C(Nc1cn[nH]c1-c1nc2ccc(CN3CCOCC3)cc2[nH]1)NC1CC1,3.85 µM (active)
15,Cc1nc(N)nc(N)c1-c1ccc(Cl)c(Cl)c1,1.37 µM (active)
16,CC(C)Oc1ccc2c(=O)c(-c3ccccc3)coc2c1,17.2 µM (active)
17,Nc1ccn([C@@H]2O[C@H](CO)[C@@H](O)C2(F)F)c(=O)n1,0.0611 µM (active)
18,CC[C@H](CC#N)OC(=O)N[C@@H](C)c1cccc(NC(=O)Nc2ccc(-c3cnco3)c(OC)c2)c1,0.217 µM (active)
19,CCc1c2c(nc3ccc(OC(=O)N4CCC(N5CCCCC5)CC4)cc13)-c1cc3c(c(=O)n1C2)COC(=O)[C@]3(O)CC,7.69 µM (active)
20,CC(Oc1cc(-n2cnc3ccc(CN4CCN(C)CC4)cc32)sc1C(N)=O)c1ccccc1C(F)(F)F (stereo unspecified),2.43 µM (active)
21,CNCc1ccc(-c2[nH]c3cc(F)cc4c3c2CCNC4=O)cc1,19.3 µM (active)
22,CCCC(Nc1nc(-c2ccc(NC(=O)NCC)c(OC)c2)ncc1C)c1cccnc1 (stereo unspecified),0.137 µM (active)
23,O=C1N(c2ccccc2)c2ccccc2C1(Cc1ccncc1)Cc1ccncc1,inactive
24,O=C(Nc1cccnc1)N1CCC(Cc2cccc(Oc3ccc(C(F)(F)F)cn3)c2)CC1,6.85 µM (active)
25,Nc1ccccc1NC(=O)c1ccc(CNc2nccc(-c3cccnc3)n2)cc1,1.09 µM (active)
26,CN[C@@H](C)C(=O)N[C@H]1CN(C(=O)CC(C)C)CC[C@H]2CC[C@@H](C(=O)NC(c3ccccc3)c3ccccc3)N2C1=O,inactive
